Consider 21 compounds from PubChem BioAssay (NCI).

About 79,000 compounds went through this panel and 15% of them were active in at least one assay; those are over-represented in the sample as a whole. Unmarked numbers belong to inactive results. Calls of active or inactive are those of the source. No stated cut-off is given here; in the data, active means growth inhibition above about 70%; inactive means the rest.

Test [1] is described as follows: NCI Yeast Anticancer Drug Screen. Data for the rad50 strain (AID 155).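 Further: 0% = growth of vehicle-only cultures of the same strain.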 The settings on record: S. cerevisiae rad50 strain growth inhibition; at 50.0 µM; stronger effect = higher value. The gist of the method:
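Vehicle-treated cultures provide the reference for the growth inhibition reported for compound-exposed, repair-deficient yeast.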

A short description of test [2]: NCI Yeast Anticancer Drug Screen. Data for the mec2-1 strain (AID 157). The settings on record: S. cerevisiae mec2-1 strain, at 50.0 µM, stronger effect = higher value. In short, it runs like this:
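Strain: mec2-1 (DNA repair/cell cycle alteration). Compound exposure, then growth measured; inhibition expressed relative to vehicle.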

Test [3] is described as follows: NCI Yeast Anticancer Drug Screen. Data for the sgs1 mgt1 strain (AID 161).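 Further: 0% = growth of cultures given vehicle only.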 The settings on record: S. cerevisiae sgs1 mgt1 strain, at 50.0 µM, stronger effect = higher value. In short, it runs like this: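 Inhibition of yeast growth, normalised to vehicle-treated controls, is reported for a strain bearing genetic alterations in DNA damage repair.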
Test [4] can be described thus: NCI Yeast Anticancer Drug Screen. Data for the cln2 rad14 strain (AID 165).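 Further: 0% = growth equal to vehicle treated cultures.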 The settings on record: S. cerevisiae cln2 rad14 strain, at 50.0 µM, stronger effect = higher value. The gist of the method: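 Compounds are applied to the cln2 rad14 yeast strain, and growth is then compared with that of vehicle-treated cultures to give inhibition.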
Test [5] in a line: NCI Yeast Anticancer Drug Screen. Data for the bub3 strain (AID 167). Particulars: S. cerevisiae bub3 mutant strain, at 50.0 µM, stronger effect = higher value. In short, it runs like this:
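Mutant yeast screening strain plus compound; vehicle-treated cultures serve as the 0% inhibition reference.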

The nature of test [6]: NCI Yeast Anticancer Drug Screen. Data for the mlh1 rad18 strain (AID 175). The settings on record: S. cerevisiae mlh1 rad18 strain growth inhibition; at 50.0 µM; stronger effect = higher value. In short, it runs like this:
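Read-out is yeast growth inhibition, calculated against vehicle-only controls. The compound was applied to a strain engineered with DNA damage repair alterations.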

`CCCCCCCCCCCCCCCCSS(=O)(=O)O`: the growth inhibition in test [1] is 8.5%; in test [2], 15.7%; in test [3], 15.8%; in test [4], -1.15%; in test [5], 0.15%; in test [6], 4.9%.

Regarding `COc1ccc2c(c1)c(=O)c1c(NCCCN(C)C)ccc3ncn2c31`, the growth inhibition was 34.6% in test [1]; -5.35% in test [2]; 15.8% in test [3]; -1.7% in test [4]; -9.6% in test [5]; 9.3% in test [6].

`Cc1cc2c(C)[nH]nc2c(C(=O)O)c1C`: the growth inhibition in test [1] was 6.85%; in test [2], -5.15%; in test [3], 6.35%; in test [4], 11.1%; in test [5] it was 3.2%; in test [6], 19.4%.

Take `COc1ccc(C(O)C(C)(C(=O)O)c2ccccc2)cc1` (stereo unspecified): the growth inhibition is 2.95% in test [1]; 2.25% in test [2]; 4.6% in test [3]; -6.35% in test [4]; -5.05% in test [5]; 8.55% in test [6].

`NNc1ccc(S(=O)(=O)C(F)F)cc1`: the growth inhibition in test [1] was 29.9%; in test [2], -29.2%; in test [3] it was 20.6%; in test [4], 41%; in test [5], 41.2%; in test [6], 13.1%.

`CCOc1cc(/C=N/NC(=O)c2ccccc2NC(=O)c2ccccc2)ccc1OC`: the growth inhibition in test [1] was -21.6%; in test [2] it was 2.35%; in test [3] it was 17.8%; in test [4], -4.1%; in test [5], 5.4%; in test [6], 5.7%.

Regarding `c1ccc(-c2csc3[n+]2CCN3)cc1`, the growth inhibition was 18.6% in test [1]; 13.9% in test [2]; 12.8% in test [3]; 5.3% in test [4]; 2.8% in test [5]; 14.2% in test [6].

`COc1ccc([N+](=O)[O-])c2c(C)cc(=O)[nH]c12`: the growth inhibition in test [1] is 32.1%; in test [2], 19.4%; in test [3], 21.9%; in test [4], -9.5%; in test [5], -23.6%; in test [6], 35.7%.

Consider `CC(=O)c1ccc2c(ccc3ccccc32)c1O`, for which the growth inhibition in test [1] was -16.5%; in test [2] it was -11.6%; in test [3], -3.65%; in test [4], -8.8%; in test [5], -2.45%; in test [6], 0.7%.

In the case of `CC(C)(C)NC1=C([N+](=O)[O-])CCCC1`, the growth inhibition in test [1] was 4.25%; in test [2], 6%; in test [3], -1.05%; in test [4], -19.6%; in test [5], 11.9%; in test [6], 4.5%.

With `COc1ccc(/C=C2\N=C(NN)N=C2Cl)cc1`, the growth inhibition in test [1] was -8.2%; in test [2], -30.9%; in test [3], 4.55%; in test [4], 23.4%; in test [5], -0.35%; in test [6], -13.3%.

`COC(=O)CC1C(=O)OC23CCC1C2(C)CCC1C3CCC2CC(OC(C)=O)CCC21C` (stereo unspecified): the growth inhibition in test [1] is 87.4% (active); in test [2] it was 89.3% (active); in test [3], 90.5% (active); in test [4], 82% (active); in test [5], 87.5% (active); in test [6], 87.9% (active).

Turning to `CCc1ccc(NC(=O)Nc2ccc(Cl)cc2)cc1`, the growth inhibition in test [1] was -3.2%; in test [2], 7.75%; in test [3], -8.65%; in test [4], -16.9%; in test [5] it was -0.8%; in test [6], -12.6%.

For `COC(=O)c1c(-c2ccccc2)cn(C)c1C`, the growth inhibition is 16.9% in test [1]; 9.95% in test [2]; 12.8% in test [3]; 5.75% in test [4]; 6.6% in test [5]; -6.4% in test [6].

Take `CC(c1ccccc1O)C1CCCCC1N=O` (stereo unspecified): the growth inhibition in test [1] was -0.15%; in test [2], 3%; in test [3], 16.1%; in test [4], -48.5%; in test [5], 15.2%; in test [6], -4.15%.

For the compound `N#CN=C(N(Cc1ccccc1)Cc1ccccc1)N(Cc1ccccc1)Cc1ccccc1`, the growth inhibition in test [1] was -3.65%; in test [2] it was -12.4%; in test [3], -18.6%; in test [4] it was 20.6%; in test [5], 12.4%; in test [6] it was -14.1%.

Turning to `COc1cc(CN2CCCCC2)cc2cc(C(=O)O)c(=O)oc12`, the growth inhibition in test [1] is 8.75%; in test [2] it was 7.55%; in test [3], -34.9%; in test [4], -1.15%; in test [5] it was -15.3%; in test [6] it was -11.9%.

As for `Cc1ncc([N+](=O)[O-])n1CCNC(=O)CCCCn1ccnc1[N+](=O)[O-]`, the growth inhibition in test [1] is 5%; in test [2], -3.75%; in test [3], -8.6%; in test [4], 15.1%; in test [5], 7.15%; in test [6], -45%.

Turning to `Cc1ccc(S(=O)(=O)N/N=C2\C3CC4CC(C3)C2C4)cc1` (stereo unspecified), the growth inhibition in test [1] was -21%; in test [2] it was -24.1%; in test [3], -12.9%; in test [4] it was -6.5%; in test [5] it was -6.25%; in test [6], -15.2%.

As to `NNc1ncnc2c(C3OC(CO)C(O)C3O)[nH]nc12` (stereo unspecified), the growth inhibition in test [1] was 7%; in test [2] it was 6.35%; in test [3], 8.2%; in test [4], -70.3%; in test [5], 7.15%; in test [6], 8.95%.

Regarding `O=C(COc1ccc(Cl)cc1C(=O)O)NCc1cccc2ccccc12`, the growth inhibition in test [1] was -0.2%; in test [2], 36%; in test [3] it was 41.8%; in test [4], 0.9%; in test [5] it was 46%; in test [6] it was 31.6%.
